Measured values taken from ChEMBL document CHEMBL1157539, “Thousands of chemical starting points for antimalarial lead identification” (Nature, 2010).

tested on: Plasmodium falciparum; assay: GSK_TCMDC: Inhibition of Plasmodium falciparum Dd2 in whole red blood cells, using parasite LDH activity as an index of growth. Test compounds present at 2uM; type: functional

In order of falling Inhibition:
1. COc1cc(OC)cc(-c2nn(-c3ccc([N+](=O)[O-])cc3Cl)c(=S)n2Cc2ccco2)c1  100%
2. CN(C)/C(=N/C(=N)Nc1ccc(Cl)cc1)NCCCCCCN/C(=N\C(=N)Nc1ccc(Cl)cc1)N(C)C  98%
3. N=C(NCCCCCCCCNC(=N)Nc1ccc(Cl)cc1)Nc1ccc(Cl)cc1  89%
4. COC(=O)c1ccc(CCCNCC(O)c2cccc(C(F)(F)F)c2)cc1 (centres undefined)  88%
5. COc1cc(NC(=O)c2sc(-c3ccc(Cl)cc3)cc2NC(=O)CN2CC[C@@H](O)C2)ccc1OCCN1CCCC1  79%
6. COc1ccc(F)cc1-c1ccccc1CNC(=O)CN(C)S(=O)(=O)c1cc(C)cc(Cl)c1C  73%
7. CC(C)CCNC(=O)C1Cc2c([nH]c3ccc(Br)cc23)C2(CCN(Cc3ccccc3)CC2)N1 (centres undefined)  68%
8. COC(=O)c1ccc2[nH]cc(C3CCN(CCC4CCN(C(=O)/C=C/c5ccc(Cl)c(Cl)c5)CC4)CC3)c2c1  59%
9. NCCNc1ccnc2cc(Cl)ccc12  54%
10. O=S(=O)(Nc1cccc(CCN2CCC(N3CCCCC3)CC2)c1)c1ccccc1C(F)(F)F  32%
11. COc1ccc(Br)cc1/C=C/C(=O)Nc1cccc(C2CCCN(C)C2)c1.O=CO (centres undefined)  30%
12. O=C(Nc1cccc(C(F)(F)F)c1)c1cccc(S(=O)(=O)NCC2CCCN(CC3CCCCC3)C2)c1.O=C(O)C(F)(F)F (centres undefined)  11%
13. O=C(/C=C/c1ccc(Cl)c(Cl)c1)NCCCCN1CCC(c2c[nH]c3ccccc23)CC1  11%
14. CC(C)(C)COc1ccc2c(N)n[nH]c2c1.Cl  8%
